According to PubChem BioAssay AID2314 (National Center for Advancing Translational Sciences (NCATS), 2010):
Several values for one entry are separate records, joined by “and”; a condition that tells them apart may be missing. Identical values can stand only once. Screen size: about 300,000 compounds; about 37,000 (12%) were called active. The sample holds actives, similar compounds and a random draw of the others, so the mix is not that of the screen. Unmarked numbers belong to inactive results. No stated cut-off is given here; in the data, active means max response mostly above about 13% (no sharp cut-off); inactive means mostly below about 14%.

assay: Cycloheximide Counterscreen for Small Molecule Inhibitors of Shiga Toxin; conditions: cell reporter, cycloheximide protein synthesis inhibition counterscreen; stronger effect = higher value; further: read at 38.3 µM for the half of the compounds with a filed dose; 0% is about no effect

SMILES | max response
COC(=O)c1cc2c(ccn2C)n1C | -8.1%
O=C(NC(Cc1c[nH]c2ccccc12)C(=O)O)/C(=C/c1ccco1)NC(=O)c1ccccc1 (configuration not stated) | 7.91%
Cc1c(C(=O)NC(C)C2CC3CCC2C3)cccc1[N+](=O)[O-] (configuration not stated) | -3.79%
COc1ccc2nc(Nc3nc(-c4cc5ccccc5oc4=O)cs3)sc2c1 | 13.6% (active)
Cc1cccc(CS(=O)(=O)c2ncc(Cl)c(C(=O)Nc3ccc(F)cc3)n2)c1 | 30.3% (active)
COc1ccc(S(=O)(=O)NCCc2c[nH]c3ccccc23)cc1OC | 2.61%
CC(C)(C)NC(=O)Cn1nnc(-c2ccccc2Cl)n1 | 53.5% (active)
CCN1C(=NCCc2cccnc2)N[C@@H](c2ccccc2)C(C(=O)OC)=C1C | 1.37% and -1.46%
O=C(CCCO)N/N=C/c1cc(Br)ccc1O | -2.8%
COc1ccc(Oc2cn[nH]c2-c2ccc(OC)cc2O)cc1 | 2.15%
COCCn1c(SCC(=O)Nc2cc(OC)ccc2OC)nc2c(c1=O)SC(C)C2 (configuration not stated) | -1.66%
COc1ccc(/C=C2/S/C(=N/N=C3\CC4CCC3(C)C4(C)C)NC2=O)cc1 (configuration not stated) | 8.52%
CCN(c1cccc(C)c1)S(=O)(=O)c1ccc(-c2coc(C)n2)cc1 | -4.01%
COc1cc(OC)c(C(=O)NCc2ccc3c(c2)OCO3)cc1OC | -1.06%
Cc1ccc(C(=O)N/N=C\c2cc(Br)c(Br)o2)cn1 | 3.37%
O=C(c1cc(COc2c(F)cccc2F)on1)N1CCSCC1 | 54.8% (active)
Clc1ccc(C2[C@H]3CN(CC4CCCCC4)[C@H](c4ccccc4)C34CC2(c2cccnc2)C4)cn1 (some centres not stated) | -6.35%
C/C(=N\NC(=O)C(N)=O)c1ccc2c(c1)OCCO2 | 15.2%
COc1ccc2cc(C(=O)NCC3CCCO3)[nH]c2c1 (configuration not stated) | 62.1% (active)
Cc1noc(C)c1COC(=O)c1cc2ccccc2cc1O | -1.04%
O=[N+]([O-])c1cc(C(F)(F)F)ccc1NCCc1ccncc1 | 9.83%
O=C(O)c1cccc(NC(=S)N/N=C/c2c[nH]c3ccccc23)c1 | 19.9%
COc1ccc(N2CCN(C(=O)[C@@H](NC(=O)c3cc(OC)cc(OC)c3)C(C)C)CC2)cc1 | -0.698%

SMILES | max response
COc1ccc(CN2C3CCCC2CC(NC(=O)c2cccc(F)c2)C3)cc1 (configuration not stated) | -1.01%
O=C(CN(Cc1ccc(Br)cc1)S(=O)(=O)c1ccccc1)NCc1ccncc1 | -2.43%
CCOc1cc(NC(=O)c2ccco2)c(OCC)cc1NC(=O)COc1ccccc1 | -3.22%
Cc1cnc(CN(C)C(=O)C2CCC(=O)N(CCc3cccc(F)c3)C2)[nH]1 (configuration not stated) | -1.18%
COc1ccc(NC(=O)C(NC(C)=O)C(=O)NCc2ccccc2Cl)cc1 (configuration not stated) | 1.56%
CCC(C)(C)NC(=O)CN(C(=O)CCC(=O)Nc1nccs1)c1ccc2c(c1)OCO2 | -3.66%
O=C(Nc1ccncc1)c1ccc(Cl)c([N+](=O)[O-])c1 | -2.17%
Cc1nnc(N/N=C/c2cccs2)[nH]c1=O | -2.07%
COc1ccccc1C1/C(=C(/O)c2ccc(C)cc2)C(=O)C(=O)N1Cc1ccco1 (configuration not stated) | 3.34%
COc1ccc(-c2noc(CN(C)S(=O)(=O)c3ccc(C)cc3)n2)cc1 | -2.54%
Cc1cc(=O)oc2cc(OCC3CC(c4ccccc4Cl)=NO3)ccc12 (configuration not stated) | 13.7%
C=C(C)C1CC=C(C)C(O)C1 (configuration not stated) | 7.86%
O=C(C1CCC1)N1CCN(c2ccccc2)CC1 | -0.903%
COC(=O)c1ccc(-n2cnc3ccccc32)nc1 | 24.9% (active)
CC(C)(C)NC(=O)COc1ccc(CNc2ccc3[nH]c(=O)[nH]c3c2)cc1 | -1.49%
O=C(Oc1c(-c2ccco2)oc2ccccc2c1=O)c1cccnc1 | 12.7% (active)
CCOc1ccc(C2/C(=C(/O)c3ccc4c(c3)CC(C)O4)C(=O)C(=O)N2CCCn2ccnc2)cc1 (configuration not stated) | 0.806%
COc1cccc(CNC(=O)COc2cc(O)c3c(c2)OC(C)(C)CC3=O)c1 | 6.81%
CC(NC(=O)c1cc(=O)[nH]c2ccccc12)c1ccc(F)cc1F (configuration not stated) | -4.29%
O=C(CC1N=C2c3ccccc3N=C(SCc3ccccc3Cl)N2C1=O)NCc1ccco1 (configuration not stated) | 18% (active)
CC(NC(=O)COc1ccc(-c2ccccc2)cc1)C1CCCO1 (configuration not stated) | 1.81%
CCOc1ccc(S(=O)(=O)N2CCCC(C(=O)N3CCC(C(N)=O)CC3)C2)cc1Cl (configuration not stated) | 23.5% (active)
Cc1ccc(C2=N/C(=C\c3ccc(OS(=O)(=O)c4ccc(C)cc4)cc3)C(=O)O2)cc1 | 0.746%

SMILES | max response
CC(NS(=O)(=O)c1ccc(OCC(=O)N2CCCC2)cc1)c1ccccc1 (configuration not stated) | -1.86%
COC(=O)c1ccc(NC(=O)c2cc(Cl)ccc2OC)cc1 | 0.237%
O=C(COC(=O)c1cccs1)Nc1ccccc1Cl | -1.99%
COc1cc(NS(=O)(=O)c2ccc(NC(=O)c3ccc([N+](=O)[O-])cc3)cc2)ncn1 | -2.23%
Cc1occc1C(=O)Nc1cccc(Cn2cccn2)c1 | 10.7%
CCOC(=O)c1csc(CCNC(=O)c2oc3c(Cl)cc(C)cc3c2C)n1 | 29.8% (active)
Cc1nn(-c2ccccc2)c(C)c1C(=O)OCC(=O)NC(=O)NC1CCCCC1 | 2.3%
Cc1ccc(-c2nnc(CN3CCN(C)CC3)o2)cc1 | 11.1%
COc1ccc(CN2C(=O)C(C)S/C2=N/N=C/c2ccco2)cc1 (configuration not stated) | 31.9% (active)
CCOC(=O)C1CCN(S(=O)(=O)c2ccc3c(c2)N(C(C)=O)CCO3)CC1 | 2.65%
CCCC[C@]12Cc3cc(OC)c(OC)cc3C(O1)C1=C(CC3(CCCCC3)OC1=O)O2 | -1.97%
CN1CCN(Cc2ccc(OC(F)(F)F)cc2)CC1 | -2.95%
CCC(C(=O)NC1CCCCC1)N(C(=O)c1snc(C(N)=O)c1N)c1ccc(OC)cc1OC (configuration not stated) | -5.48%
COc1ccccc1NC(=O)C1=C(C)Nc2nnnn2C1c1cccc(Br)c1 (configuration not stated) | -5.64%
CCOc1ccc(N(C)S(=O)(=O)c2cnc[nH]2)cc1 | -3.61%
O=CN1CCN(C(=O)c2ccc(Br)o2)CC1 | 1.29%
Cc1ncc(CC(=O)n2cc(C(=O)c3cc(Cl)ccc3O)cn2)s1 | 11.2%
CSc1nnc2ccc(-c3ccc(C)cc3)nn12 | 8.85%
CCOc1ccc(C2C(C#N)=C(N)N(N(C)C)C3=C2C(=O)CCC3)cc1 (configuration not stated) | 0.68%
O=C(C1CC1)N1N=C(c2ccc(Br)cc2)CC1(O)C(F)(F)F (configuration not stated) | -6.68%
Cc1ccnc(NC(=O)c2ccc(NC(=O)c3ccco3)cc2)c1 | 36.1% (active)
Cc1ccc(-n2c(SCC(=O)NCCC3=CCCCC3)nc3n[nH]c(C)c3c2=N)cc1Cl | -7.25%
CCn1c(SCC(=O)NC2=NCCS2)nnc1C(C)NC(=O)c1ccccc1F (configuration not stated) | -2.33%

SMILES | max response
CC12CN3CCN(CC(C3)/C1=N\NC(=O)c1ccccc1N)C2 | 42.9% (active)
O=C(c1cc(-c2ccc(Cl)cc2)on1)N1CCN(c2ccccc2)CC1 | 30.2% (active)
O=C(NCc1ccccn1)Nc1ccc(F)cc1 | -3.36%
O=C(CSc1cccc[n+]1[O-])c1ccc(Cl)cc1 | 16.8% (active)
O=S(=O)(O)c1nc2ccccc2n1Cc1ccc(Cl)cc1Cl | -2.23%
CCc1ccc(NC(=O)N2CCc3ccccc3C2)cc1 | 49.7% (active)
COc1cc2ccccc2cc1C(=O)Nc1ccc(S(=O)(=O)Nc2cc(C)on2)cc1 | -2.65%
Cc1cccc(Cn2cnc3c(N)c(C)c(C)cc32)c1 | -6.87%
O=C(NCc1ccccc1)[C@H]1C[C@@H]1[C@H](NP(=O)(c1ccccc1)c1ccccc1)c1ccccc1 | 4.56%
COc1ccccc1C(=O)NC(=S)NC12CC3CC(CC(C3)C1)C2 | 13.4%
CC(=O)NN1C(=O)c2ccccc2NC1c1ccccc1 (configuration not stated) | -3.65%
COCCCNC(=O)Cc1ccc(-n2c(C)nc3cccnc32)cc1 | -1.61%
O=C(Cc1ccccc1)Nc1cccc(C(=O)N/N=C/c2ccco2)c1 | 0.305%
CS(=O)(=O)N(CC(=O)Nc1ccc(F)cc1)C1CCCCC1 | -2.39%
COc1ccc(C(=O)NC(C)Cn2nc(C)cc2C)cc1OC1CCN(C(C)=O)CC1 (configuration not stated) | -1.29%
CCCCOc1ccc(C(=O)N/C(=C/C=C/c2ccccc2)C(=O)N2CCOCC2)cc1 | -4.3%
CN(c1ccccc1)S(=O)(=O)c1cc(C(=O)OCC(=O)N2CCN(C(=O)c3ccco3)CC2)ccc1Cl | -1.38%
CCOC(=O)CNc1nc(Cl)nc(Nc2ccc(OC)cc2OC)n1 | -3.67%
Cc1ccc(NC(=S)Nc2ncccc2C)c(C)c1 | 42.7% (active)
CCCN(CCC)c1ccc(C(O)c2nnc(-c3ccccc3)o2)cc1 (configuration not stated) | 26.9%
COc1cc(OC)c(OC)cc1/C=N/Nc1ncnc2c1[nH]c1ccc(C)cc12 | -3.15%
O=C(Cn1cnc2ccccc21)Nc1ccccc1-c1ccccc1 | -3.38%
Cc1nnc(-c2ccc(Oc3ccc(C)c(C)c3)c([N+](=O)[O-])c2)o1 | 4.56%
